Compounds with a hit are over-represented: about 3.5% of the library has one in this group of screens.
FBW7 act: FBW7 E3 ligase activators, primary screen, biochemical, AlphaScreen, human; AlphaScreen FBW7–phospho-cyclin E peptide binding, activator screen; actives 0.13% (n = 650,000); normalized activity (activation), % at 26.1 µM; AID 1259310, 2017; in the data active = normalized activity above about 1.9%;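 note: purified mutant Fbw7 with reduced substrate affinity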
GPR151 activ: activators of human GPR151, primary screen, cell-based, PathHunter beta-arrestin, luminescence | activation, % at 11.2 µM | PathHunter beta-arrestin GPR151 cells | actives 1% (n = 650,000); in the data active = activation above about 4.9%
Target sequence (Q8TDV0 whole entry, looked up): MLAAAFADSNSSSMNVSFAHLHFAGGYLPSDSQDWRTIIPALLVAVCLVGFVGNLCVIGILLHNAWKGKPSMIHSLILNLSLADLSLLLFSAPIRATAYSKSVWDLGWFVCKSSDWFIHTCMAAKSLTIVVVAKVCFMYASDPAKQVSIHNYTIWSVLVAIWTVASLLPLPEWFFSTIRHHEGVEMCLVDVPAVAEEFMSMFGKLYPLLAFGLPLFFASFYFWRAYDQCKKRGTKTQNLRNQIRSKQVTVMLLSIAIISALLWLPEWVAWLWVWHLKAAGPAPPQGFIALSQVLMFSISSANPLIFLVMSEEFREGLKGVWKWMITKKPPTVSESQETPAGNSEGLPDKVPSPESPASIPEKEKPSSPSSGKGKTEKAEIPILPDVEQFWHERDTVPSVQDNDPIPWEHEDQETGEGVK
TEAD-YAP inh: TEAD-YAP interaction inhibition, primary screen, TEAD-YAP interaction inhibitor project, luminescence, HEK-TIYL cells. TEAD-Gal4/YAP UAS-luciferase luminescence. inhibition, % at 9.12 µM. actives 1.4% (n = 640,000); in the data active = inhibition above about 32%
MITF primary: MITF inhibitors, primary screen, biochemical, AlphaScreen, human; Microphthalmia-associated transcription factor (Homo sapiens), O75030; AlphaScreen MITF homodimerization, bead proximity signal; inhibition, % at 2.6 µM; actives 0.91% (n = 650,000); AID 1259374, 2018; in the data active = inhibition above about 50%
Of the large screens only hits and unclear results are named; the others gave an inactive call; ! = not active in a repeat.

O=C(Nc1cccc(OC(=O)c2ccc(Cl)cc2)c1)c1ccc([N+](=O)[O-])cc1	TEAD-YAP inh 32.0
COc1ccc(-c2nc(Nc3ccc(NC(C)=O)cc3)c3ncn(C(C)C)c3n2)cn1	TEAD-YAP inh 35.0
O=C(N/N=C/c1ccc(Br)cc1)C1COc2ccccc2O1 (configuration not stated)	TEAD-YAP inh 37
Cc1cc(Nc2ccc3c(c2)OCO3)nc(Cl)n1	none
COc1cccc(Nc2nc(-c3cc(OC)c(OC)c(OC)c3)nc3ccccc23)c1	TEAD-YAP inh 37
Cc1nc2ccc(Cl)cn2c1C(=O)NN=C1CCCCC1	none
CCOc1ccccc1CN1CCN(C2CCCC2)CC1CCO (configuration not stated)	none
N#Cc1ccc(-c2ccc(OCC(=O)Nc3ccc(C(N)=O)cc3)cc2)cc1	none
O=C(Nc1nccs1)c1cc(Br)c(Br)s1	none
Cc1ccc(OCC(=O)N/N=C/c2cc([N+](=O)[O-])ccc2F)cc1	TEAD-YAP inh 60.0
O=C(CN1C(=O)C2C3C=CC(C3)C2C1=O)Nc1c2ccccc2nc2ccccc12 (configuration not stated)	TEAD-YAP inh 72
COc1cc(CNC2CCN(c3nc(C)c4cc(C)ccc4n3)CC2)cc(OC)c1OC	none
COC(=O)c1cnn2c(C)c(Cc3ccc(F)cc3)c(C)nc12	TEAD-YAP inh 36.3
COc1ccc(OCC(=O)Nc2ncc(Cc3cccc(C(F)(F)F)c3)s2)cc1	none
O=C(NCc1cccnc1)c1cc(-c2ccco2)[nH]n1	none
O=C(/C=C/c1ccc2c(c1)OCO2)Nc1ccccn1	TEAD-YAP inh 67
Brc1cccc(/C=N/Nc2ncnc3nc[nH]c23)c1	TEAD-YAP inh 57
CC(C)OC(=O)C1C(=O)CC(C)(O)C(C(=O)OC(C)C)C1c1ccc(C(C)(C)C)cc1 (configuration not stated)	none
CN(C)c1ccc(Nc2nc(N3CCOCC3)c3ccccc3n2)cc1	TEAD-YAP inh 41.6
Cc1ccc2nc(-c3cc(N)cc(N)c3)oc2c1	TEAD-YAP inh 56
O=C(Nc1ccccc1)N1CCC2(CC1)OCc1cc(Br)ccc1O2	none
COc1ccc(N2CCN(Cc3cccs3)CC2)cc1	MITF primary 55
Cc1cccc(N2CCN(S(=O)(=O)CCCNC(=O)CC(C)(C)C)CC2)c1	none
CC(=O)c1ccc(NC(=O)CN2CCN(c3cccc(Cl)c3)CC2)cc1	none
Oc1c(C(c2ccc(F)cc2)N2CCOCC2)ccc2cccnc12 (configuration not stated)	TEAD-YAP inh 76
CC(=O)Nc1ccc(Nc2nc(-c3cccc(N)c3)nc3c2ncn3C(C)C)cc1	TEAD-YAP inh 38
COc1ccc(Nc2nc(-c3c(C)nc4ccccn34)cs2)cc1	TEAD-YAP inh 61.6
COc1cc(/C=N/c2n[nH]c(=S)n2Cc2ccccc2)cc(OC)c1OC	none
CCCNc1nc(NCCCN2CCCC2=O)nc2c1ncn2-c1ccccc1	TEAD-YAP inh 42
Cc1ncn(-c2ccc(Nc3ncc(C)c(Nc4ccccc4C(N)=O)n3)cc2)n1	TEAD-YAP inh 87.5
COc1ccc(C(CC(=O)O)NC(=O)COc2ccccc2C(C)C)cc1OC (configuration not stated)	none
CC(=O)C1=C(O)C(=O)N(CO)C1c1cccnc1 (configuration not stated)	none
Cc1ccccc1C(=O)Nc1nn(C)c2c1CC(C)C(=O)N2 (configuration not stated)	none
c1ccc(CC2CCN(c3ncnc4sccc34)CC2)cc1	TEAD-YAP inh 33.6
c1ccc2c(-c3cc(NC4CC4)ncn3)csc2c1	TEAD-YAP inh 35
CCCc1cc(C(=O)N2CCC[C@@H]3CN(C(=O)c4ccco4)CC[C@@H]32)no1	none
O=C(Nc1ccc(Nc2cc(-n3ccnc3)ncn2)cc1)c1cccc2ccccc12	TEAD-YAP inh 34
N#Cc1ccc(-c2cnn3ccc(NCCO)nc23)cc1	none
COc1ccc(N2C(=O)NC3CC2(C)Oc2ccc(Cl)cc23)cc1OC (configuration not stated)	FBW7 act 2.2
CC(Nc1cccc2ccccc12)C(=O)N/N=C/c1cc([N+](=O)[O-])ccc1O (configuration not stated)	TEAD-YAP inh 67
CCN(CC)c1nc(NCCc2ccc(OC)cc2)nc(N2CCc3ccccc3C2)n1	none
CN(C)c1ccc(/C=C/C(=O)/C=C/c2ccco2)cc1	MITF primary 63.1
CCCc1nc(SCC(=O)Nc2cccc(NC(C)=O)c2)c2ccccc2n1	none
CCN1CCN(Cc2ccc3cccnc3c2O)CC1	MITF primary 94
O=C(Nc1cnc2ccccc2c1)c1ccccc1Cl	TEAD-YAP inh 78
C/C(=N\NC(=O)CNC(=O)C1COc2ccccc2O1)c1ccccc1 (configuration not stated)	none
CN(C)c1ccc2nc3ccc(=[N+](C)C)cc-3sc2c1	FBW7 act 19
CCN1CCN(CC(=O)N/N=C/c2ccc(Cl)cc2)CC1	none
CC(O)CNc1nc2c(c(=O)n(C)c(=O)n2C)n1Cc1ccc(Cl)cc1Cl (configuration not stated)	none
COc1ccc(-c2cc(C(=O)O)c3ccccc3n2)cc1	none
O=C(Cn1cnc2ccccc21)Nc1ccc(SC(F)F)cc1	TEAD-YAP inh 34.4
CCCOc1ccc(/C=N/Nc2nc(C)cc(=O)[nH]2)c(O)c1	TEAD-YAP inh 85.6
Oc1ccc(CCNc2nc(-c3ccc(N4CCOCC4)nc3)nc3c2ncn3-c2ccccc2)cc1	TEAD-YAP inh 41
COc1cccc(S(=O)(=O)Nc2ccc3c(c2)OCCO3)c1	TEAD-YAP inh 33
Cc1cccc(NC(=O)c2c(Cl)nc(Cl)c(Cl)c2Cl)c1C	TEAD-YAP inh 36
Cc1cccc(Cn2c(NCCN(C)C)nc3c2c(=O)[nH]c(=O)n3C)c1	none
Cc1ccc(S(=O)(=O)Nc2ccccc2C(=O)Nc2nc(-c3ccc(Br)cc3)cs2)cc1	TEAD-YAP inh 38
COc1ccccc1-c1ccc(=O)n(CC(=O)Nc2ccc(S(=O)(=O)N(C)C)cc2)n1	none
COc1cc(NC(=O)c2cccnc2)c2ncccc2c1	TEAD-YAP inh 78.8
O=C1CCCC2=C1C(c1ccccc1Cl)n1nc(-c3ccncc3)nc1N2 (configuration not stated)	none
O=C(Nc1cc(C(F)(F)F)ccc1Oc1ccc(-c2ccccc2)cc1)c1cccnc1	none
COc1c(Cl)cc(C(=O)NN)cc1Cl	TEAD-YAP inh 56
c1ccc(CN2CCC(Nc3nc(Nc4ccc(N5CCOCC5)cc4)c4ncn(-c5ccsc5)c4n3)CC2)cc1	TEAD-YAP inh 49
COc1cc(C(=O)N2CCN(S(=O)(=O)c3ccc(NC(C)=O)cc3)CC2)cc(OC)c1OC	none
CN=c1scc(-c2cccc(Br)c2)n1/N=C/c1ccncc1	none
COc1ccc(C(=O)NC(=S)Nc2cccc(S(=O)(=O)N3CCOCC3)c2)cc1	TEAD-YAP inh 44
O=C(c1ccc2c(=O)n(-c3ccccc3F)c(=S)[nH]c2c1)N1CCCCC1	TEAD-YAP inh 33
C(=N\N1CCN(Cc2ccccc2)CC1)/c1ccncc1	none
